Source: PubChem
An excerpt weighted towards active compounds, which were near 6% of everything screened.
D3 ag – qHTS of D3 Dopamine Receptor Agonist: qHTS; D3R DiscoveRx beta-arrestin cells, luminescence, 90 min; max activation, %; AID 652048, 2013; D(3) dopamine receptor (Homo sapiens), P35462; 410,000 compounds, 0.58% hits; in the data active = max activation above about 30%; note: 0% is about no effect
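Cells at 1500/well, incubated overnight, then treated with pinned compounds (dopamine as control) for 90 min at 37 degrees C. DiscoveRx reagent added for 30 - 60 minutes at room temperature; luminescence read.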
D1 antagonist – Antagonist of Human D 1 Dopamine Receptor: qHTS. D(1A) dopamine receptor (Homo sapiens), P21728. HEK293 TREx D1 cells, calcium flux, dopamine EC80; stronger effect = lower value. activity change, negative = inhibition, % at 10 µM. 360,000 compounds, 3.2% hits. AID 504652, 2011; in the data active = activity change below about -30%; note: % is set by controls: 0 for no effect and ±100 for the full control effect
Target sequence (P21728 whole entry, looked up): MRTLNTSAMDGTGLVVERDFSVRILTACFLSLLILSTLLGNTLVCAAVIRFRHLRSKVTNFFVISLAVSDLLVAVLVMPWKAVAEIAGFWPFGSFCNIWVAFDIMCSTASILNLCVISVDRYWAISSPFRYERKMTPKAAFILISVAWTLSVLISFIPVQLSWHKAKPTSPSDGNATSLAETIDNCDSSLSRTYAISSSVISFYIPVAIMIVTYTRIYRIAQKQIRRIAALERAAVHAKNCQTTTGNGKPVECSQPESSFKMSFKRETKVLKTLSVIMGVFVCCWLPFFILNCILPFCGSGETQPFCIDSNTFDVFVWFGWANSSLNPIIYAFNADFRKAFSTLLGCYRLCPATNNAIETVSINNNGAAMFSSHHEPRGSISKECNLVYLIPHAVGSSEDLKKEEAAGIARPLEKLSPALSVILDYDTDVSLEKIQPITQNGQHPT
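Inducible Hek293 Trex D1 cells (tetracycline, overnight, 30 C). Calcium dye 30–90 min RT. Antagonist mode: EC80 dopamine added after 180 s compound read.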
D1 PAM – Potentiators of Human D1 Dopamine Receptor: qHTS. HEK293 TREx D1 cells, calcium flux, dopamine EC20 potentiation. potentiation, % at 10 µM. 360,000 compounds, 0.036% hits. AID 504651, 2011; in the data active = potentiation above about 30%; note: 0% is about no effect
DRD3 antagonist – qHTS of D3 Dopamine Receptor Antagonist: qHTS; D(3) dopamine receptor (Homo sapiens), P35462; D3R cells, DiscoveRx beta-arrestin luminescence, antagonist mode; stronger effect = lower value; 360,000 compounds, 2.5% hits; max response, negative = inhibition, %; in the data active = max response below about -50%; inconclusive = no clear call, values can overlap the other calls; note: % is set by controls: 0 for no effect and ±100 for the full control effect
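Cells plated overnight at 1500 cells/well, then exposed to library compounds with dopamine controls for 90 minutes at 37 degrees C. DiscoveRx reagent added for 30–60 minutes at room temperature; luminescence read, quantitative HTS format.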
D1 ag – Allosteric Agonists of the Human D1 Dopamine Receptor: qHTS; HEK293 T-REx D1 cells, calcium flux, agonist mode; 360,000 compounds, 1% hits; D(1A) dopamine receptor (Homo sapiens), P21728; activation, % at 2 µM; in the data active = activation above about 30%; note: 0% is about no effect
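Tetracycline-induced HEK293 TREx D1 cells, force-coupled to calcium signalling, were dye-loaded with a no-wash calcium kit. Compound was pin-added after a 10 s baseline. Fluorescence was read kinetically at 1 cycle/s for 180 s, with calcium rises flagged as agonism.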
* hit, by the source's call; ? = inconclusive; . = not tested or not shown.

SMILES | D3 ag | D1 antagonist | D1 PAM | DRD3 antagonist | D1 ag
CCOC(=O)CS(=O)(=O)c1ccccc1 | 0 | 0 | -7 | 4 | 3
CCOc1ccccc1CNC(=O)c1ccc(Cn2c(=O)c3cccn3c3cccnc32)cc1 | -2 | 5 | 0 | . | 1
Cc1ccc(C)c(Nc2nc3c(S(=O)(=O)c4ccc(Br)cc4)nnn3c3ccsc23)c1 | 5 | 1 | -1 | . | 3
CCCNC(=O)C1CCC(Cn2c(=O)c3sccc3n(CC(=O)N(CC)CC)c2=O)CC1 (configuration not stated) | 0 | 22 | 1 | . | 6
COc1ccccc1NC(=O)CSc1oc(-c2cccs2)nc1S(=O)(=O)c1ccccc1 | 11 | -16 | 1 | . | 5
COc1ccc(NC(=O)C2CCN(S(=O)(=O)c3c(C)noc3/C=C/N(C)C)CC2)cc1 | 1 | -34* | -2 | 0 | 1
COc1ccc(-c2nc3sc(CCNC(=O)C(=O)Nc4ccc(C)c(C)c4)c(C)n3n2)cc1 | 11 | . | 2 | . | 3
CC(C)CNC(=S)NC1CC2CCC(C1)N2Cc1ccccc1 (configuration not stated) | -28 | -9 | -8 | -75* | 4
COc1cccc(CNC(=O)c2ccc3nc(CCc4ccccc4)oc3c2)c1OC | 1 | -32* | -2 | . | 48*
COc1ccc(C(=O)NCC(c2ccc(N(C)C)cc2)N2CCCC2)c(OC)c1 (configuration not stated) | -20 | -8 | 2 | . | -1
CCOc1ccc(-c2cc(-c3nc(-c4cc(OC)c(OC)c(OC)c4)no3)[nH]n2)cc1Cl | 2 | -8 | -1 | . | 1
COc1ccccc1NS(=O)(=O)c1ccc(O)c(C(=O)OCC(=O)N2c3ccccc3CC2C)c1 (configuration not stated) | -20 | 1 | -7 | -106* | 3
CCCNC(=S)NC1CC2CCC(C1)N2Cc1ccccc1 (configuration not stated) | -25 | 10 | -4 | -147* | 2
Cc1cccc(C(=O)NC(=S)NNC(=O)c2ccccc2Cl)c1 | 4 | -35* | -4 | 2 | 301*
CCOc1ccc(NC(=O)Cn2c(CCC(=O)O)ccc2-c2ccc(Cl)cc2)cc1 | 1 | -1 | 0 | . | 0
Cc1ccc(NS(=O)(=O)c2ccc(C(=O)N3CCCCCC3)cc2)cc1 | 4 | -8 | -9 | 6 | 31*
COc1ccc(-c2nc(C)c(CCNC(=O)C(=O)Nc3ccccc3F)s2)cc1 | 3 | -2 | -2 | . | 1
O=C(CC1C(=O)NCCN1C(=O)c1ccc(Cl)cc1)Nc1ccc(F)cc1 (configuration not stated) | 4 | -5 | -6 | 14 | 1
COc1cccc(-c2ccc(C#N)c(SCC(=O)NCc3ccco3)n2)c1 | -4 | -28 | 0 | -20 | 1
NCC(O)(c1ccc(Cl)cc1)c1ccc(Cl)cc1 | 4 | -4 | -9 | 2 | 51*
CCCCSC1=N/C(=C/c2ccsc2)C(=O)N1c1ccccc1 | 8 | -45* | -13 | 6 | 16
O=C(c1ccccc1)N1CCN(Cc2ccccc2Br)CC1 | 0 | -10 | 1 | -62* | 1
Cc1cc(C)nc(SCCCNCc2ccccc2)n1 | -26 | -2 | -2 | -67* | 9
Cc1cc(N/N=C/c2ccc(O)cc2O)nc(-n2nc(C)cc2C)n1 | -28 | -17 | 0 | -122* | 1
CS(=O)(=O)N(Cc1ccc(Cl)cc1)c1ccc(C(=O)Nc2cccnc2)cc1 | 14 | -38* | -10 | -23 | 16
SMILES | D3 ag | D1 antagonist | D1 PAM | DRD3 antagonist | D1 ag
Cc1cccc(N2CCN(C(=O)CCN3C(=O)C4C5C=CC(C5)C4C3=O)CC2C)c1 (configuration not stated) | 4 | -21 | 1 | -8 | 1
CCOC(=O)c1cnc2ccc(OCC)cc2c1N1CCN(c2ccccc2OC)CC1 | 34* | 8 | 5 | 69 | 1
COC(=O)C(CC(=O)c1ccc(Cl)cc1)c1ccc(C(C)C)cc1 (configuration not stated) | -12 | -30* | -4 | -26 | 9
Cc1ccc(OCC(=O)NNC(=O)C2CCN(c3ncnc4sc(C)c(C)c34)CC2)cc1 | 37* | 5 | 2 | 20 | 1
O=C(/C=C/c1ccccc1)NC1CCS(=O)(=O)C1 (configuration not stated) | 3 | -16 | -1 | 6 | 0
Cc1ccc(N2CCN(C(=O)Cn3ncc4c([nH]c5ccc(C)cc54)c3=O)CC2)c(C)c1 | 0 | 4 | -2 | . | -1
CC(O)c1cccc(NC(=O)CCCc2ccccc2)c1 (configuration not stated) | -1 | 3 | 1 | 11 | 1
CCc1cccc(NC(=O)CSc2nncn3c2cc2sccc23)c1 | -1 | 8 | -1 | . | 1
COc1cccc(N2CC(NS(=O)(=O)c3cccnc3)CC2=O)c1 (configuration not stated) | -15 | -8 | 3 | -10 | 5
O=C(CSCc1c(F)cccc1F)Nc1ccccc1 | -18 | -74* | -12 | ? | 1
Cc1ccc(S(=O)(=O)N(C)c2ccc(OCc3cccc(C)c3)cc2)cc1 | -13 | 12 | -1 | -11 | 38*
COc1ccccc1CN1C[C@@H]2C[C@@H](c3cccc(C)n3)N3CCC[C@@]23C1=O | 7 | -6 | -3 | 5 | 2
CN(N=O)C(=O)N[C@@H]1[C@@H](O)[C@H](O)[C@@H](CO)O[C@@H]1O | 2 | . | . | . | .
Nc1nc(CSc2nc3ccccc3s2)nc(Nc2ccccc2)n1 | . | -24 | -6 | . | 10
O=C(Cn1cc(COc2c(F)c(F)cc(F)c2F)nn1)c1ccc(O)cc1 | 1 | . | . | -79* | .
COc1ccc(Cc2nnc(NC(=O)c3ccc(OC)c(OC)c3)s2)cc1OC | 42* | -19 | -4 | 7 | 4
N#Cc1c(-n2ncnc2-c2cccc(Cl)c2)sc2c1CCCCC2 | -15 | -4 | 2 | . | -2
O=C(CCN1C(=O)COc2ccccc21)NCCCN1CCc2ccccc2C1 | -26 | 14 | -3 | -93* | 1
C=CCn1c(C(C)NC(=O)C(C)(C)C)nc2ccccc21 (configuration not stated) | 16 | -4 | 4 | -52* | -3
Cc1ccc(NS(=O)(=O)c2ccc(NC(=O)C3CCCO3)cc2)cc1 (configuration not stated) | 5 | 0 | -4 | 8 | 39*
O=C(CSc1c2c(nc3ccccc13)CCC2)Nc1ccc(F)cc1F | -22 | -36* | -2 | . | -1
C#CCOCCOCCOCCNc1nc(N2CCN(C(=O)CCCCCCCCCCNC(=O)[C@@H](CCC(=O)O)n3cc(CCCCCN)nn3)CC2)nc(N2CCN(C(=O)CCCCCCCCCCNC(=O)[C@H](CO)n3cc(CCCCCN)nn3)CC2)n1 | 2 | -4 | -4 | 5 | 45*
